GLP-1R agonist = GLP-1 receptor (human) agonism; 0.007% of 380,000 active; Potency, µM (doses to about 45.6 µM), usual class: activators; HEK293 GLP-1R CRE-luciferase, luminescence, 4-6 h; cells express a hypersensitive GLP-1R form; AID 624172; P43220
Target sequence (P43220 whole entry, looked up): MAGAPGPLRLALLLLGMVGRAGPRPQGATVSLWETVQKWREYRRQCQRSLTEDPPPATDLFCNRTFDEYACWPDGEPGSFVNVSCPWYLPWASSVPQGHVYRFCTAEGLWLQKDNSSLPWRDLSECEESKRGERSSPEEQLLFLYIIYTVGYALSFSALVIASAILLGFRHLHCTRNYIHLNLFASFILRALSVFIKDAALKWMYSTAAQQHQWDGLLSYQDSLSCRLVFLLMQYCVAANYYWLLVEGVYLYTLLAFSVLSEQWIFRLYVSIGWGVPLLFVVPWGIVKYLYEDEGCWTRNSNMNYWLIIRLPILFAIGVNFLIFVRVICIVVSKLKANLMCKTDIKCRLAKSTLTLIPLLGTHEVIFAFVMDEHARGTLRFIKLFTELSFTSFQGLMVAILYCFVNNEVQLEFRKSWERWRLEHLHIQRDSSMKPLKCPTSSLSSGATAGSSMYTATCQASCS
GLP1R inv ag = inverse agonists of human GLP-1 receptor; P43220; HEK293 GLP-1R CRE-luciferase, luminescence, 24 h; GLP-1R form is constitutively active; Potency, µM (top dose mostly 38.3 µM), most hits filed as inhibitors; 1.6% of 410,000 active; AID 624417; further: nearly all actives have a fitted effect of over 55% in size
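Cells are plated, allowed 12 hours at 37 deg C, then treated with compounds for 24 hr before luciferase detection reagent is added and luminescence is read after 12 min at room temperature. The HEK293 line carries constitutively active GLP-1R with a cAMP-responsive reporter.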
BRCA1 expr up = activators of BRCA1 expression | MCF7-BRCA1-FFLuc reporter, luminescence, 48 h; response scale: scaled: vehicle 0%, 10 µM genistein 100% | Potency, µM (series often up to 46.1 µM), hits mostly activators | 1.1% of 380,000 active | AID 624202; further: nearly all actives have a fitted effect of over 80% in size
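Cells: MCF7-BRCA1-FFLuc, 2000/well. Exposure: 48 h, 37 °C, 5% CO2. Read: luminescence, 15 min post-substrate. Controls: genistein 10 microM (maximal activation), DMSO (neutral).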
HEK293 tox = cytotoxicity counter-screen for GLP-1 receptor inverse agonists; HEK293 cAMP-luciferase reporter cells, luminescence, 24 h; Potency, µM (doses to about 38.3 µM), actives largely listed as inhibitors; 0.13% of 410,000 active; AID 624418;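 further: loss of luciferase light is scored as toxicity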
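Cells in DMEM/10% Nu serum/1% pen-strep, 1536-well format. Pre-incubated 12 h, dosed with 23 nL compound, incubated a further 24 h. Luciferase detection, 12 min at room temp, luminescence.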
Large screens that a line does not name were inactive. A selection: hits, their analogues and other compounds. The true share with any hit is near 2.6%. The call rests on the fitted dose curve; in most records, active means well fitted curve in the direction sought with a large enough effect; inconclusive means small, poorly fitted or top-dose-only effect, or another doubt; inactive means no such curve, though single readings can be large; an effect the other way counts as inactive or inconclusive.

CC(/C=N/NC(=O)c1ccncc1)=C\c1ccc(C(C)C)cc1	BRCA1 expr up 8.91µM
Cc1ccc(N=C2NC(=O)/C(=C/c3cccn3C)S2)cc1	BRCA1 expr up 3.55µM, HEK293 tox inconclusive
Cc1ccc(N2C(=O)N(CC(=O)Nc3cc(C)cc(C)c3)C(=O)C2C)cc1 (stereo not drawn)	GLP1R inv ag 3.98µM
Cc1ccc(N2C(=O)N(CC(=O)Nc3ccc(C)c(C)c3)C(=O)C2C)cc1 (stereo not drawn)	GLP1R inv ag 10µM
COc1cccc(CNC(=O)CSc2nc(=O)[nH]c3c2CCCC3)c1	none (no result: GLP-1R agonist, BRCA1 expr up)
CCOc1ccc(S(=O)(=O)N(CC(=O)N2CCc3ccccc32)Cc2ccco2)cc1	GLP1R inv ag 8.91µM
Cc1ccc(N2C(=O)N(CC(=O)Nc3ccc(F)c(F)c3)C(=O)C2C)cc1 (stereo not drawn)	GLP1R inv ag inconclusive
CCCN(CCC)S(=O)(=O)c1ccc(Cl)c([N+](=O)[O-])c1	GLP1R inv ag inconclusive, HEK293 tox 13µM
COc1ccc(OCC(O)Cn2cnc(-c3ccc(Br)cc3)c2)cc1 (stereo not drawn)	GLP1R inv ag inconclusive
Cc1c(N2C(=O)/C(=C\c3ccc(N(C)C)cc3)N(C)C2=S)c(=O)n(-c2ccccc2)n1C	HEK293 tox inconclusive
COc1ccccc1CNc1ncnc2onc(-c3ccc(Cl)cc3)c12	none
COc1ccccc1-n1c(-c2ccc(Cl)cc2)c[nH]c1=S	none
CN1CCN(CCCNC(=O)Cn2c(-c3cccs3)cc3cc(Cl)ccc32)CC1	none (no result: GLP-1R agonist, BRCA1 expr up)
O=C(c1ccco1)N1CCN(C(=O)c2ccco2)CC1	none
Cc1ccc2nc(-c3ccc(NC(=S)NC4CC(C)(C)NC(C)(C)C4)cc3)sc2c1	GLP1R inv ag 5.01µM, HEK293 tox inconclusive
Cc1ccc(S(=O)(=O)NC2c3cccc4cccc(c34)C2Sc2nc(C)cc(C)n2)cc1 (stereo not drawn)	GLP1R inv ag 7.1µM
CCN1C(=O)/C(=C\N2CCCc3ccccc32)SC1=S	GLP1R inv ag inconclusive
COC(=O)c1[nH]c2cc(OC)ccc2c1NC(=O)CN1CCN(c2cccc(C)c2)C(C)C1 (stereo not drawn)	GLP1R inv ag 8.91µM, HEK293 tox inconclusive
CC(/C=N/NC(=O)CSc1ccccn1)=C\c1ccc(C(C)C)cc1	GLP1R inv ag inconclusive, BRCA1 expr up inconclusive
O=C(CSc1nnc(-c2ccc(O)cc2)o1)N1CCOCC1	none
CC1CCC2(CC1)Nc1ccccc1C(=O)N2c1ccccc1 (stereo not drawn)	BRCA1 expr up inconclusive
CC(C)S(=O)(=O)c1oc(-c2cccs2)nc1S(=O)(=O)c1ccc(F)cc1	GLP1R inv ag inconclusive, HEK293 tox 10µM (no result: GLP-1R agonist, BRCA1 expr up)
COc1cc(Cl)c(C)cc1NC(=O)Cn1ncc2c([nH]c3ccccc32)c1=O	none (no result: GLP-1R agonist, BRCA1 expr up)
Cc1ccn2c(Nc3c(C)cccc3C)c(-c3ccc(Cl)s3)nc2c1	GLP1R inv ag inconclusive (no result: GLP-1R agonist, BRCA1 expr up)
Cc1ccc2c(c1)NC(=O)CC(c1ccccc1)=N2	BRCA1 expr up 10µM, HEK293 tox inconclusive
N#C/C(=N\Nc1ccc(S(=O)(=O)N2CCOCC2)cc1)C(N)=S	GLP1R inv ag inconclusive, HEK293 tox inconclusive
CCOC(=O)N1CCC(NC(=O)c2c(C)nn(-c3cccc(C)c3)c2-n2cccc2)CC1	none (no result: GLP-1R agonist, BRCA1 expr up)
COc1cccc(CCN2CCC(CNS(=O)(=O)c3cc(-c4cc(C)no4)ccc3C)CC2)c1	GLP1R inv ag 4.47µM, HEK293 tox inconclusive
COC(=O)c1ccc(OCC(O)CNC2CCCC2)cc1 (stereo not drawn)	GLP1R inv ag inconclusive
CCOC(=O)C1=C(C)N(CCCCCC(=O)O)C(=O)NC1c1ccc(Cl)cc1 (stereo not drawn)	none
CC(=NNC(=S)N1CCN(C2CCCCCC2)CC1)c1ccccn1	BRCA1 expr up inconclusive, HEK293 tox 0.32µM
Cc1cccc(C(=O)OCC(=O)N2CCCCCC2)c1C	GLP1R inv ag inconclusive, BRCA1 expr up 5.6µM
O=C(C[n+]1ccc(-c2cc(C(=O)Nc3cccc(C(F)(F)F)c3)c3ccccc3n2)cc1)c1cccc([N+](=O)[O-])c1	GLP1R inv ag 11.2µM, HEK293 tox inconclusive
CN(C)C(=O)c1cc(C(=O)c2ccc(C(F)(F)F)cc2)c[nH]1	BRCA1 expr up 10µM
COc1ccc(CC(=O)N2CC3(C)CC2CC(C)(C)C3)cc1 (stereo not drawn)	GLP1R inv ag 11µM

Source: PubChem (National Center for Advancing Translational Sciences (NCATS))
